Pf growth 96h: P. falciparum growth inhibition at 96 hours. P. falciparum luciferase reporter growth, 96 h. Potency, µM (top dose mostly 28.7 µM), for the others: top-dose activity change, negative = inhibition, most hits filed as inhibitors. hit rate 6.9% among 320,000. AID 504834; further: potency means the concentration at half of the fitted maximal effect; on the % scale 0 is the no-effect control and ±100 the full control effect
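Compounds incubated with erythrocytes infected by luciferase-expressing P. falciparum (2% hematocrit, 0.05% parasitemia final) for 96 hours, 37 C in 5% CO2. Growth inhibition scored as decreased luciferase luminescence.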
SARS PLP yeast: inhibitors of SARS-CoV papain-like protease in yeast; S. cerevisiae expressing SARS-CoV PLpro, growth rescue; Potency, µM (titrated, usually from 32.9 µM), for inactives: top-dose activity, positive = growth rescue, most hits filed as activators; hit rate 0.19% among 330,000; AID 485353; calls by dose curve; further: potency means the concentration at half of the fitted maximal effect; 0% is about no effect; nearly all actives have a fitted effect of over 55% in size
Shiga inhibitor: Shiga toxin inhibition | Vero cells, Shiga toxin protein synthesis inhibition reporter | inhibition, % at 38.7 µM | hit rate 9.2% among 290,000 | AID 2315; in the data active means inhibition mostly above about 28%, no sharp cut-off; inactive means mostly below about 43%; further: 0% is about no effect
CHX counter: affects cycloheximide protein synthesis inhibition readout, counter-screen. cell reporter, cycloheximide protein synthesis inhibition counterscreen. max response, %. hit rate 12% among 300,000. AID 2314; in the data active means max response mostly above about 13%, no sharp cut-off; inactive means mostly below about 14%; further: read at 38.3 µM for the half of the compounds with a filed dose; 0% is about no effect
Pf growth 48h: P. falciparum growth inhibition at 48 hours (one generation); Potency, µM (highest dose often 28.7 µM), for inactives: at the top dose activity change, negative = inhibition, usual class: inhibitors; P. falciparum luciferase growth in erythrocytes, 48 h; AID 504832; hit rate 5.9% among 310,000; further: potency means the concentration at half of the fitted maximal effect; on the % scale 0 is the no-effect control and ±100 the full control effect
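Growth was read as firefly luciferase luminescence after a 48 h, 37 C, 5% CO2 exposure of compounds to reporter-bearing P. falciparum cultures (0.1% parasitemia, 2% hematocrit final) in Albumax-supplemented RPMI 1640.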
NS1 inh: influenza NS1 inhibition; Potency, µM (series often up to 46.1 µM), without a hit: top-dose activity, positive = more growth; hit rate 0.4% among 270,000; AID 2326; calls by dose curve; further: potency means the concentration at half of the fitted maximal effect; actives are rising curves; nearly all actives have a fitted effect of over 50% in size
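Compounds were scored for reversing the slow growth caused by influenza A NS1 in S. cerevisiae, measured by optical density at 600 nm. Assay medium contained 2% galactose at pH 6.0; NS1-free yeast of the same strain were the positive control.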
* = called active by the depositor; i = inactive; ? = inconclusive; · = no result given; ! = a repeat was not active. In the library only some 21% were active in any assay of this set; here they are far more common. Unless noted, the call rests on the fitted dose curve; in most records, active means well fitted inhibition curve with a large enough effect; inconclusive means small, poorly fitted or top-dose-only effect, or another doubt; inactive means no such curve, though single readings can be large or run the other way.

SMILES	Pf growth 96h	SARS PLP yeast	Shiga inhibitor	CHX counter	Pf growth 48h	NS1 inh
CNS(=O)(=O)c1cc(NC(C)=O)c(C)cc1C	15%	3%	11	-2	16%	19%
COc1ccc(C2CC(c3ccc(C)cc3)=NN2C(=O)CCC(=O)O)cc1OC (stereo not drawn)	?	3%	-4	-1	-1%	?
O=C(/C=C/c1ccccc1Cl)Nc1ccc2c(c1)C(=O)NC2=O	21%	-1%	58*	16	12%	·
S=C(NCCN1CCOCC1)N/N=C/c1c2ccccc2cc2ccccc12	·	-6%	22	13	-16%	1%
CCc1ccc(Cn2nnc(C(=O)Nc3ccc(OC)cc3OC)c2N)cc1	7.4µM*	-3%	18	-2	·	2%
O=C(Nc1ccc(N2CCCC2)cc1)c1ccc(Cl)cc1Cl	42%	2%	47*	47*	·	4%
O=C1C2C(c3ccccc3)CC=CC2[C@H](c2ccc(C(F)(F)F)cc2)N1Cc1ccccc1 (stereo partly drawn)	?	-8%	15	7	3.3µM*	-57%
O=C(CCCn1c(=S)[nH]c2cc3c(cc2c1=O)OCO3)N1CCN(c2ccccc2)CC1	13µM*	8%	-11	0	-16%	2%
C/C(=N\NC(=O)C(=O)Nc1ccc(C)c(Cl)c1)c1ccncc1	-16%	16%	-2	1	17%	-2%
COC(=O)c1ccc(Nc2cc(C)nc3ccccc23)cc1	-25%	0%	-30	-5	?	-3%
Cc1nnc(SCC(=O)NC2CCCCC2)n(N)c1=O	·	-2%	2	-3	5%	2%
CCN1C=CC2=C(C#N)C(N)C(C#N)(C#N)C(c3ccccc3C(F)(F)F)C2C1 (stereo not drawn)	?	-9%	-14	-2	2.9µM*	8%
Nc1ccc(-c2nnn(Cc3ccccc3F)n2)cc1	?	-2%	55*	32*	59%	-12%
CC(=O)OC(C(=O)N1CCN(c2ccc(F)cc2)CC1)c1ccccc1 (stereo not drawn)	12µM*	?	-9	5	32%	-11%
CCCc1cc(=O)[nH]c(SCC(=O)N(C)C2CCS(=O)(=O)C2)n1 (stereo not drawn)	-19%	7%	-22	-3	·	2%
COCCCn1nnnc1SCC(=O)Nc1nc(C)c(C)s1	9%	23%	-14	18*	35%	4%
O=C(CC(c1ccccc1)c1ccccc1)Nc1ccc2c(c1)OCCO2	59%	-9%	49	16	?	-15%
S=C(NCc1ccco1)Nc1ccc(Oc2ccccc2)cc1	6%	-3%	54	34*	-5%	-3%
Cc1ccc(C(=O)NC(=S)NNC(=O)c2ccccc2O)cc1	-6%	4%	54*	19*	·	-45%
Cc1cnc(C(=O)OCC(=O)Nc2ccc(Cl)cc2)cn1	-29%	0%	2	-2	0%	-12%
CCOC(=O)Cc1csc(NC(=O)c2cc(OC)cc(OC)c2)n1	-28%	-2%	14	6	-8%	-9%
CN(C)c1ccc(-c2cccc(C3CC=CC4C3C(=O)N(Cc3ccccc3)C4c3ccc(C(F)(F)F)cc3)c2)cc1 (stereo not drawn)	?	-1%	50	14*!	?	2%
COc1ccc(C(=O)NCCS(=O)(=O)N(C)C2CCCCC2)cc1	?	-2%	·	·	1%	·
COc1ccccc1CC(=O)Nc1ccc(S(=O)(=O)N(C)C2CCN(C)CC2)cc1	-27%	2%	·	·	?	·
COc1ccc2cc(-c3[nH]ncc3CN3C[C@@H]4CCC[C@H]3C4)ccc2c1	?	-1%	27	32*	32%	-1%
SMILES	Pf growth 96h	SARS PLP yeast	Shiga inhibitor	CHX counter	Pf growth 48h	NS1 inh
Cc1ccc(N2CC(C(=O)OCc3nnc(-c4ccccc4)o3)CC2=O)cc1 (stereo not drawn)	12%	-7%	·	·	39%	·
N/C(=N\c1nc2ccccc2o1)NC(=O)c1cccc(Br)c1	58%	0%	1	35	40%	-3%
COc1ccc(OC)c(NC(=O)C(=O)N/N=C(\C)CC(=O)Nc2ccc(Cl)cn2)c1	-4%	-1%	-5	-3	9%	9%
O=C(O/N=C1\CCCc2ccccc21)c1cccs1	31%	-4%	70*	36*	i	·
O=C(NCCc1ccccc1)c1cc2ccccc2oc1=O	9.3µM*	1%	-8	-4	3%	16%
CC1(C)CC(=O)C2=C(C1)Nc1ccccc1NC2	-7%	0%	139*	44*	-2%	·
CCOc1cc(NC(=O)c2ccco2)c(OCC)cc1NC(=O)COc1ccccc1C	·	·	·	·	·	13%
O=C(O)c1ccc(-c2cccc([N+](=O)[O-])c2)o1	7%	3%	22	5	18%	2%
C=CCNC(=S)N/N=C/c1ccc(N(CC)Cc2ccccc2)cc1	0%	?	-3	13*	6.6µM*	?
Cc1ccc(CN/C=C/C(=O)c2ccc(Br)cc2)cc1	38%	-39%	60*	37*	29%	-124%
COc1ccc(CCn2c(S)nc3ccccc3c2=O)cc1	-10%	3%	41*	30*	·	2%
COc1ccc(C(=O)c2ccccc2O)c(O)c1	?	·	·	·	4.1µM*	·
CCOc1ccc(NC(=O)c2ccc(NC(=O)COC(=O)Cc3ccccc3)cc2)cc1	76%	23%	50*	40*	48%	-7%
CCCCSc1nnc(-c2ccccc2N)c(=O)[nH]1	80%	-35%	77*	28*	30%	-51%
COc1cc(/C=C/C(=O)Nc2ccc3nc4n(c(=O)c3c2)CCCC4)cc(OC)c1OC	-18%	-3%	-13	-4	?	·
COc1cccc(CN2CCN(Cc3nc(-c4cccs4)oc3C)CC2CCO)c1 (stereo not drawn)	?	-1%	-1	-1	9.3µM*	1%
COc1ccc(C(=O)Nc2ccccc2C(=O)NC(Cc2ccc(O)cc2)C(=O)NNC(=O)c2ccc(C)cc2)cc1 (stereo not drawn)	?	8%	-6	9	?	15%
CCN(CC(=O)NC1CCS(=O)(=O)C1)S(=O)(=O)c1ccc(Br)cc1 (stereo not drawn)	·	1%	·	·	·	·
CCC1CCCCN1CCCNC(=O)c1ccc(N2CCOCC2)c(NS(=O)(=O)c2ccc(OC)cc2)c1 (stereo not drawn)	?	1%	7	-5	-25%	·
CC(CCc1ccccc1)NC(=O)N1CCOCC1 (stereo not drawn)	10µM*	5%	-3	-2	-6%	-5%
CCN(CC(=O)Nc1ccc(NC(C)=O)cc1)C(=O)CCCc1c[nH]c2ccccc12	?	-10%	·	·	-23%	·
COc1ccccc1NC(=O)Nc1ccncc1	?	-4%	34	-1	11%	·
COc1ccc(C(=O)C2CCCN(Cc3cn(C)nc3-c3ccccc3)C2)cc1F (stereo not drawn)	9.3µM*	-1%	-6	-3	?	1%
Cc1cc(C)c(S(=O)(=O)N2CCN(C(=O)C3COc4ccccc4O3)CC2)c(C)c1 (stereo not drawn)	0%	2%	·	·	?	·
COCCn1nnnc1CN(Cc1cc2cc(OC)c(OC)cc2[nH]c1=O)C1CCCC1	·	1%	-10	8	0%	-11%
COCCn1c(C)cc(C(=O)COC(=O)c2cncc(Br)c2)c1C	153%	-22%	54*	36*	107%	-4%
